hcDAF-12 act – activators of H. contortus DAF-12 nuclear receptor; HEK293 hcDAF-12 lit1-tk-luc reporter, luminescence; 0% DMSO, 100% Δ7-dafachronic acid; activation, % at 6.8 µM; 370,000 compounds, 1.4% hits;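 active means activation above the mean of all tested compounds plus 3 SD, cut at about 5.5% in these data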
esBAF inh – SWI/SNF esBAF complex inhibition; mouse ES cells, Bmi1-luciferase knock-in reporter, 24 h; 100% = twice the neutral-well signal; reporter increase, % at 12.5 µM; 350,000 compounds, 2% hits; in the data active means activation above about 40%;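 further: a rise in the Bmi1 reporter signal indicates esBAF inhibition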
hgDAF12 agonist – agonists of H. glycines DAF-12 nuclear receptor | 370,000 compounds, 1.8% hits | HEK293 GAL4-hgDAF12 UAS-luciferase reporter, agonist luminescence; normalized to butyrate control | activation, % at 6.8 µM;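 active means activation above a cutoff set at the mean of all screened compounds plus 3 SD, cut at about 10% in these data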
ssDAF12 agonist – S. stercoralis DAF-12 activation, primary screen | HEK293 ssDAF-12/GRIP1 lit1-tk-luc reporter, luminescence; % of 3 µM dafachronic acid response | activation, % at 6.8 µM | 370,000 compounds, 1% hits;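 active means activation above the mean over all tested compounds plus 3 SD, cut at about 0.9% in these data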
Wnt bcat act – activates Wnt/beta-catenin signaling in a reporter cell assay; activator, plate reader; activation, % at 9.35 µM; 300,000 compounds, 1.2% hits; AID 743398; in the data active means activation above about 30%, passing the limit was not always enough
DAX1 StAR inh – DAX1 (NR0B1) inhibition, primary screen; 370,000 compounds, 1.1% hits; HEK293T StAR-luciferase reporter, SF-1/DAX-1 repression relief; inhibition, % at 6.8 µM;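 active means inhibition above the mean over all tested compounds plus 3 SD, cut at about 3.6% in these data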;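 further: higher inhibition means more luminescence from relief of DAX-1 repression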
Large screens that a line does not name were inactive. Sampled rows, rich in hits. Any-hit rate of the full collection: about 4.2%.

COc1ccccc1NC(=S)NCCc1ccc(S(N)(=O)=O)cc1	hcDAF-12 act 5.9
Cc1cc(C(=O)OCc2nc3ccccc3s2)c(C)o1	esBAF inh 71.8 (no result: Wnt bcat act)
S=C1c2ccccc2CN1c1ccccc1	hcDAF-12 act 6.0
CCc1nnc(NC(=O)CSc2nnc3c(n2)[nH]c2ccccc23)s1	ssDAF12 agonist 1.8 (no result: esBAF inh)
CN1CCN(C(=O)C[C@@H]2CC[C@H]3[C@@H](COC[C@@H](O)CN3Cc3cccc(Cl)c3)O2)CC1	none (no result: hcDAF-12 act, hgDAF12 agonist, ssDAF12 agonist, Wnt bcat act, DAX1 StAR inh)
Cc1cc(NC(=O)CC2CCCC2)ccc1Br	esBAF inh 65
Nc1ccccc1C#Cc1ccccc1	esBAF inh 68.6, Wnt bcat act 38.9
S=C(Nc1ccc(Br)cc1)NC1CCCCC1	esBAF inh 43
COc1ccccc1NC(=O)N(C)C[C@H]1Oc2cc(Br)ccc2S(=O)(=O)N([C@@H](C)CO)C[C@@H]1C	none (no result: hcDAF-12 act, hgDAF12 agonist, ssDAF12 agonist, Wnt bcat act, DAX1 StAR inh)
O=C(N=Nc1c(O)[nH]c2ccccc12)c1ccc(CN2CCOCC2)cc1	none
Nc1ccc(OCc2ccccc2)cc1	none
CCOc1ccc(-c2n[nH]c(=S)o2)cc1	none (no result: esBAF inh)
CCSc1nc2ccc(OC)cc2cc1C#N	none (no result: Wnt bcat act)
COc1ccc(Oc2ccc(C(F)(F)F)cc2N)cc1	esBAF inh 42.5
CCc1c(C(=O)Nc2cc(C)ccc2OC)[nH]c(C)c1C(C)=O	hcDAF-12 act 5.6
CCN(CC)c1ccc(/C=N/N2CCN(Cc3ccccc3)CC2)cc1	none (no result: esBAF inh)
CCc1ccc(NC(=O)COc2coc(CN3CCN(c4ccccc4)CC3)cc2=O)cc1	none
COc1cc(NC(=S)NCCc2ccccc2)c(OC)cc1NC(=O)C(C)C	ssDAF12 agonist 1.9
CCn1cnc2cc(NCc3cccs3)ccc21	none
COc1ccc(/C=C(/NC(=O)c2ccccc2Cl)C(=O)O)cc1	Wnt bcat act 47.0 (no result: esBAF inh)
COC(=O)c1ccc(NC(=O)Nc2cccc(F)c2)cc1	esBAF inh 70, hgDAF12 agonist 11 (no result: Wnt bcat act)
Cc1ccc(Cl)cc1N1CCN(C(=O)C2CCC(=O)N(C3CCCCCC3)C2)CC1 (configuration not stated)	none
COc1ccccc1-c1cn(CC[C@@H]2CC[C@H](NC(=O)NC(C)C)[C@@H](CO)O2)nn1	none (no result: hcDAF-12 act, hgDAF12 agonist, ssDAF12 agonist, Wnt bcat act, DAX1 StAR inh)
Cc1ccc2[nH]c(=O)c(-c3nc4cc(C)ccn4c3NCc3ccco3)cc2c1	esBAF inh 69 (no result: hcDAF-12 act, hgDAF12 agonist, ssDAF12 agonist, Wnt bcat act, DAX1 StAR inh)
COc1cccc(C(O)c2nc(-c3ccc(N(C)C)cc3)cs2)c1 (configuration not stated)	esBAF inh 45
C[C@H](CO)N1C[C@H](C)[C@@H](CN(C)C(=O)c2ccncc2)OCCCC[C@H](C)Oc2ccc(NS(=O)(=O)c3ccccc3)cc2C1=O	none (no result: hcDAF-12 act, hgDAF12 agonist, ssDAF12 agonist, Wnt bcat act, DAX1 StAR inh)
O=C(NCC[C@@H]1CC[C@H](NC(=O)C2CCCCC2)[C@H](CO)O1)c1cc(Cl)cc(Cl)c1	none (no result: hcDAF-12 act, hgDAF12 agonist, ssDAF12 agonist, Wnt bcat act, DAX1 StAR inh)
COCC(=O)Nc1nc2n(n1)C(c1ccc(OC)cc1)CC(c1ccc(OC)cc1)N2 (configuration not stated)	none (no result: Wnt bcat act)
CN1C(=O)c2cc(NC(=O)c3cccs3)ccc2OC[C@H]2O[C@@H](CC(=O)NCCN3CCCCC3)CC[C@H]21	none (no result: hcDAF-12 act, hgDAF12 agonist, ssDAF12 agonist, Wnt bcat act, DAX1 StAR inh)
CN(C)C(=O)c1cccc(-c2ccc([C@@H]3[C@@H](CO)N(C(=O)C4CCCCC4)[C@H]3C#N)cc2)c1	none (no result: hcDAF-12 act, hgDAF12 agonist, ssDAF12 agonist, Wnt bcat act, DAX1 StAR inh)
C[C@@H]1CCCCO[C@@H](CN(C)Cc2ccccc2)[C@H](C)CN([C@@H](C)CO)C(=O)c2cc(NC(=O)Nc3ccc4c(c3)OCO4)ccc2O1	none (no result: hcDAF-12 act, hgDAF12 agonist, ssDAF12 agonist, Wnt bcat act, DAX1 StAR inh)
CCCC#Cc1ccc2c(c1)O[C@@H](CN(C)C(=O)c1ccccc1)[C@H](C)CN([C@@H](C)CO)S2(=O)=O	none (no result: hcDAF-12 act, hgDAF12 agonist, ssDAF12 agonist, Wnt bcat act, DAX1 StAR inh)
O=C(Nc1nc(-c2ccccn2)cs1)C12CC3CC(CC(O)(C3)C1)C2	Wnt bcat act 40 (no result: esBAF inh)
CC1CN(S(=O)(=O)c2cc(C(=O)NCCC3=CCCCC3)ccc2Cl)CC(C)O1 (configuration not stated)	DAX1 StAR inh 3.8 (no result: esBAF inh)
COc1ccc(C(=O)/C=C/c2cc(C(=O)O)cc3c2OCOC3)c(O)c1	esBAF inh 59
N/C(=N/O)C(c1ccccc1)c1ccccc1	hcDAF-12 act 5.8 (no result: esBAF inh)
Cc1cc(C)c2c(N=CN(C)C)c(C(=O)N3CCN(c4ncccn4)CC3)sc2n1	none
Cc1cccc(OCCCn2c(=O)sc3ccccc32)c1	esBAF inh 54 (no result: Wnt bcat act)
O=C(CCSCCc1ccccn1)Nc1ccc(Br)cc1F	ssDAF12 agonist 2.0
CC=Cc1ccc2n(c1=O)C[C@H]1[C@H](CO)[C@@H](C(=O)NCc3ccccc3)N(Cc3cncnc3)[C@@H]21 (mixture of isomers)	none (no result: hcDAF-12 act, hgDAF12 agonist, ssDAF12 agonist, Wnt bcat act, DAX1 StAR inh)
COc1ccc(C(=O)COC(=O)c2ccco2)cc1	esBAF inh 49 (no result: Wnt bcat act)
COc1cccc(/C=N/NC(=O)c2cnn(-c3ccccc3)c2N)c1	esBAF inh 60
